Laboratory results as given in the supplement of paper PMC7801607.

Tested on: Plasmodium berghei ANKA liver stage in HepG2-A16-CD81
Experiment: % inhibition of liver stage parasite viability (luciferase); higher = more inhibition
Details: 5 µM; 48 h
Protocol: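 Single-concentration screen of the MMV Pandemic Response Box. P. falciparum NF54 asexual blood stages: pLDH assay, 72 h at 37 °C, 2 and 20 µM, n=2. Stage IV/V gametocytes (NF54): luciferase reporter (NF54-Pfs16-GFP-Luc, 48 h), ATP bioluminescence (24 h) and PrestoBlue (48 h) at 1 and 5 µM, n=1. P. berghei liver stage (luciferase in HepG2-A16-CD81, 48 h post infection) at 5 µM, n=4. All normalised to DMSO and kill controls as % inhibition.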

Row | SMILES | % inhibition of liver stage parasite viability [%]
1 | Oc1ccc(NCc2ccccc2OCc2ccccc2)cc1 | 25.2
2 | O=c1oc2ccc(Br)cc2cc1CSc1ncc[nH]1 | -13.1
3 | O=C1NC(=S)N/C1=C\c1cc(Br)cc(Br)c1O | -2.17
4 | Cc1cccc(CC(=O)N[C@H]2CCOC2=O)c1 | 4.19
5 | CCNC(=O)Nc1cc(-c2ccccc2)c(-c2cncc(C(=O)O)c2)cn1 | 41.3
6 | Cc1onc(-c2ccccc2)c1-c1ccc(S(N)(=O)=O)cc1 | 4.19
7 | OCCC#Cc1nc(-c2ccc(F)cc2)c(-c2ccncc2)n1CCCc1ccccc1 | 36.6
8 | CC(N)C(=O)NC(CCCCN)C(=O)NC(CCCNC(=N)N)C(=O)NC(Cc1c[nH]cn1)C(=O)NC(Cc1c[nH]cn1)C(=O)NCC(=O)NC(Cc1ccc(O)cc1)C(=O)NC(CCCCN)C(=O)NC(CCCNC(=N)N)C(=O)NC(CCCCN)C(=O)NC(Cc1ccccc1)C(=O)NC(Cc1c[nH]cn1)C(N)=O (stereo not given) | 26.4
9 | O=c1cc(NCCCN[C@@H]2CCOc3c(Br)cc(Br)cc32)[nH]c2ccsc12 | 74.7
10 | Fc1ccc(-n2cc(Cn3c(-c4cccc(F)c4)nc4ccccc43)nn2)cc1 | 6.9
11 | O=C(O)C(Cc1c[nH]c2ccccc12)N1C(=O)c2ccccc2C1=O (stereo not given) | 21.1
12 | CO/N=C(\C(=O)N[C@@H]1C(=O)N2C(C(=O)OCOC(=O)C(C)(C)C)=C(/C=C\c3scnc3C)CS[C@H]12)c1csc(N)n1 | 34
13 | C[C@@H]1O[C@@H]1P(=O)(O)O | -6.92
14 | CCCCCOc1ccc(/C=C2\Oc3c(ccc(O)c3O)C2=O)c(O)c1 | 15.2
15 | CC[C@H]1OC(=O)[C@H](C)[C@@H](O[C@H]2C[C@@](C)(OC)[C@@H](O)[C@H](C)O2)[C@H](C)[C@@H](O[C@@H]2O[C@H](C)C[C@H](N(C)C)[C@H]2O)[C@](C)(O)C[C@@H](C)C(=O)[C@H](C)[C@@H](O)[C@]1(C)O | 34
16 | FC(F)(F)c1cc(C(F)(F)F)c2ccc3nc(-c4nnco4)cn3c2n1 | 17.6
17 | O=C(/C=C/n1cnc(-c2cc(C(F)(F)F)cc(C(F)(F)F)c2)n1)NNc1cnccn1 | 11.6
18 | Oc1c(C(Nc2ccccn2)c2ccccc2)ccc2cccnc12 (stereo not given) | 12.4
19 | Cc1ncc([N+](=O)[O-])n1CC(C)O (stereo not given) | 13.9
20 | O=C(Nc1nnc(-c2ccc(Cl)cc2)o1)c1nc2ccccc2s1 | 11

Row | SMILES | % inhibition of liver stage parasite viability [%]
21 | O=C(NO)C1(CS(=O)(=O)c2ccc(Oc3ccc(Cl)cc3)cc2)CCOCC1 | 35.5
22 | O=C(Nc1[nH]c(=O)ncc1F)c1ccccc1 | 24.1
23 | Nc1nc2c(ncn2/C=C2/CC2(CO)CO)c(=O)[nH]1 | 9.21
24 | N=c1n(CCN2CCCCC2)c2ccccc2n1CC(O)COc1ccc(Cl)cc1Cl (stereo not given) | -0.075
25 | O=C(O)CSc1cc(NS(=O)(=O)c2cccc3cccnc23)c2ccccc2c1O | 35.4
26 | NC(=O)c1[nH]c2ccc(S(N)(=O)=O)cc2c1-c1ccccc1 | 21.9
27 | O=C(O)CCNC(=O)c1ccccc1 | 16
28 | N#Cc1c(F)c(Cl)c(NCc2ccccc2)c(C#N)c1F | 22.3
29 | O=C(Cc1ccccc1F)Nc1nc2ccccc2[nH]1 | -7.69
30 | C=CCc1cc(Cc2cnc(N)nc2N)cc(OC)c1O | 68.4
31 | Nc1nc(C(F)(F)F)cc2c1[nH]c(=O)n2Cc1ccccc1 | -12.1
32 | CC1CN(c2ncnc3c2c(-c2ccccc2)cn3-c2ccc(F)cc2)CC(C)O1 (stereo not given) | 37.1
33 | O=C(Cn1cnc2ccccc2c1=O)Nc1ccccc1 | 2.82
34 | Cc1ccc(C)c(OCCCCCCN2C[C@H](O)[C@@H](O)[C@H](O)[C@H]2CO)c1 | 11.6
35 | O=S(=O)(Nc1ccc(-n2cccc2)cc1)c1ccc(Cl)c(Cl)c1 | 38
36 | CSC[C@H]1CN(Cc2c[nH]c3c(N)ncnc23)C[C@@H]1O | 40.2
37 | COc1cc(C)c2c(Oc3cccc(C(F)(F)F)c3)c(OC)cc(NC(C)CCCN)c2n1 (stereo not given) | 38.2
38 | C[C@@H](c1nc(-c2ccc(C#N)cc2)cs1)[C@](O)(Cn1cncn1)c1ccc(F)cc1F | -4.98
39 | O=C1[C@H](CC[C@H](O)c2ccc(F)cc2)[C@@H](c2ccc(O)cc2)N1c1ccc(F)cc1 | 27.4
40 | COc1ccc2nc(-c3ccccc3)cc(O)c2c1 | 78.6
